# Measurements as given in PubChem BioAssay AID1476 (National Center for Advancing Translational Sciences (NCATS), 2009).
# Values joined by “and” are separate entries in the source; they are usually repeats but may differ in a detail not shown here. Equal entries are not always repeated. Out of some 200,000 compounds screened, about 4,500 (2.2%) were called active. About 12% were inconclusive and are not listed. What follows is part of a selection rich in actives, with near analogues and random picks from the rest. Some compounds were tested as several samples or in several runs, with calls that do not always agree. A number with no mark means an inactive call. Calls follow the shape of the dose curve; as a rule, active = well fitted inhibition curve with a large enough effect; inconclusive = small, poorly fitted or top-dose-only effect, or effect the other way; inactive = flat fitted curve, though single readings scatter.
# Molecular target: Cruzipain (Trypanosoma cruzi) (UniProt P25779)
# Test: qHTS Assay for Promiscuous and Specific Inhibitors of Cruzain (without detergent); also: nearly all actives have a fitted effect of over 40% in size
# Settings: purified cruzain, Z-FR-AMC fluorescence, no detergent
# Method: Cruzain is a cysteine protease from the tropical parasite Trypanosoma cruzi. Dual qHTS experiment was performed against the NCGC compound collection in order to 1) identify novel inhibitors of the enzyme and 2) profile the compound collection for promiscuous inhibitors operating via colloidal aggregation (by performing detergent-free and detergent-containing comparison screens). Cruzain was assayed by the use of fluorogenic coumarin-based substrate Z-FR-AMC: proteolytic cleavage releases AMC, whose fluorescence is measured at 360 nm excitation and 450 nm emission. Purified cruzain was supplied by the labs of Prof. James McKerrow and Brian Shoichet, UC San Francisco.
# This assay had 0.00005% Triton X-100 concentration. See also releated assay "qHTS Assay for Promiscuous and Specific Inhibitors of Cruzain (with detergent)" with 0.01% Triton X-100.
# See following references for additional details:
# Assay Provider: Shoichet, Brian; University of California, San Fancisco
# Screening Center PI: Austin, C.P.
# Screening Center: NIH Chemical Genomics Center [NCGC]
# Buffer: 100 mM Sodium Acetate, pH 5.5, 5 mM DTT, Triton X-100 concentration: 0.01%.
# Buffer in columns 3 and 4 as negative control (no enzyme).
# Substrate solution: 2 uM final concentration of Z-FR-AMC (catalog number I-1160, Bachem) dispensed throughout the plate.
# Enzyme: 1.5 nM Cruzain final concentration in columns 1, 2, 5-48. Column 1 is neutral (100% activity). Column 2 contained titration of covalent inhibitor K11777, starting concentration 1 mM, then 1:2 dilution in duplicate).
# Three uL of enzyme or buffer were dispensed to 1536-well Greiner black solid bottom plates. Compounds and controls (23 nL) were transferred via Kalypsys PinTool. The plates were incubated for 15 min at room temperature, and then 1 uL of substrate solution was added to start the reaction. The plates were immediately transferred to and read 4 times every 30 seconds for 2 min on ViewLux High-throughput CCD imager (Perkin-Elmer) using 360 nm excitation and 450 nm emission fluorescence protocol. The fluorescence intensity difference between the third and the first time points (time lapse of 60 seconds) was used to compute reaction progress.
# Potency is read from the fitted curve at half-maximal effect.
# Sequence of Cruzipain (Trypanosoma cruzi) (P25779 123-467 limits assumed): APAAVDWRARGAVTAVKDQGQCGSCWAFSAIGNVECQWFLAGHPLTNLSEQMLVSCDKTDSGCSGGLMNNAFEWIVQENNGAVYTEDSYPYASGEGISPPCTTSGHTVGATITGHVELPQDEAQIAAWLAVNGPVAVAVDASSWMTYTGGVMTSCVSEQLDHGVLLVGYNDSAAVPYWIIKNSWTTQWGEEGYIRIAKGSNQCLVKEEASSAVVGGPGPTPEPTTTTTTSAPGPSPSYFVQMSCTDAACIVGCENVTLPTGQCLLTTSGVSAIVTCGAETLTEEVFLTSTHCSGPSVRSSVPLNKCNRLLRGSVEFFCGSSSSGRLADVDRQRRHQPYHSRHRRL
SMILES,"max response, negative = inhibition",Potency
Cc1ccc(-c2nc3ccccn3c2Nc2c(C)cccc2C)o1,0.509%,
COc1ccc(CCNC(=O)CCc2c(C)nc3c(c(C)nn3-c3ccc(C)c(C)c3)c2C)c(OC)c1OC,0.259%,
COc1ccc(NC(=O)Cn2nnc(C(=O)NCCc3ccc(OC)c(OC)c3)c2N)cc1,28.4%,
Cc1ccc(CNC(=O)CCc2c(C)nn(-c3ccc(N4CCCC4)nn3)c2C)cc1,-1.47%,
Cc1cccc(NC(=O)/C(=C\c2ccco2)NC(=O)c2ccccc2)c1,4.33%,
CC1CCc2noc(NC(=O)c3ccc([N+](=O)[O-])cc3)c2C1 (centres undefined),3.94%,
CN1CCN(c2ccc(S(=O)(=O)Nc3ccccc3)cc2[N+](=O)[O-])CC1,-3.45%,
COc1ccc(-n2c(SCC(N)=O)nc3c(oc4ccccc43)c2=O)cc1,-4.62%,
CC(=O)c1c(O)c(C)c(O)c(Cc2c(O)c3c(c(C(=O)/C=C/c4ccccc4)c2O)OC(C)(C)C=C3)c1O,24.8%,7.94 µM (active)
Oc1ccc(-c2nc3ccc(Cl)cn3c2Nc2ccc3c(c2)OCO3)cc1,-3.92%,
Oc1c(C(c2ccc(F)cc2)N2CCN(Cc3ccccc3)CC2)sc2nc(-c3ccco3)nn12 (centres undefined),1.08%,
Cc1cc(C)c(NC(=O)CS(=O)CC(=O)Nc2cccnc2)c(C)c1 (centres undefined),-6.14%,
C=CCNc1nnc(SCC(=O)N2CCCCC2)c2ccccc12,,20 µM (active)
CC(=O)c1c(C)[nH]c(C(=O)OCC(=O)Nc2cc(S(=O)(=O)N3CCCCC3)ccc2C)c1C,9.33%,
Cc1ccc(C(=O)Nc2cc3c(cc2N2CCCC2)n(C)c(=O)c(=O)n3C)cc1,-9.28%,
Cc1c(C)n(Cc2ccc(Cl)cc2)c2ccc(C(=O)NCCc3ccc(S(N)(=O)=O)cc3)cc12,-27.4%,
O=C(Cn1ncc2c3ccccc3n(Cc3ccccc3)c2c1=O)NCc1ccccn1,20.3%,
CC(C)C(=O)Nc1cccc(C(=O)Nc2ccc3c(c2)OCO3)c1,-8.97%,
CCCCOc1ccc(CN2C(=O)C(=O)c3cc(Br)cc(C)c32)cc1OC,-26.4%,
O=C(NCCc1ccccc1)c1ccc(OCCOc2ccccc2)cc1,,20 µM (active)
CCOC(=O)CSc1nnc(NC(=O)c2cccc(S(=O)(=O)N3CCCCC3)c2)s1,,20 µM (active)
c1cnc(Nc2nc(-c3ccc4ccccc4c3)cs2)nc1,,3.98 µM (active)

SMILES,"max response, negative = inhibition",Potency
COc1ccc(/C=C(/CC(=O)Nc2ccc(C)cc2)c2nc3ccccc3s2)cc1,,31.6 µM (active)
Cc1oc(-c2ccccc2F)nc1CN1CCC(C(=O)NCCc2ccc(Cl)cc2)CC1,1.36%,
Cc1ccc(C)c(N2CCN(S(=O)(=O)c3ccc4c(c3)C(C(C)C)C(=O)N4)CC2)c1 (centres undefined),-9.68%,
COc1ccc(Cl)cc1NC(=O)C(C)Sc1nc2c(c(=O)[nH]1)CCCC2 (centres undefined),-3.86%,
COc1cc(-c2nnn(CC(=O)NCc3ccccc3)n2)cc(OC)c1OC,25.6%,
COc1cc(OC)c(/C=N/NC(=O)c2ccc([N+](=O)[O-])cc2)cc1Br,-5.61%,
Fc1ccc2nc(Nc3nc4c(s3)CCCC4)sc2c1,,31.6 µM (active)
COc1ccc(-c2nn(-c3ccccc3)cc2/C=N/Nc2ccccn2)cc1OC,18.4%,
Cc1ccc(-n2nc(C)c(C(=O)O)c2-n2cccc2)cc1,1.25%,
CCOc1ccc(NC(=O)CSc2c3c(nc4ccccc24)CCCC3)cc1,1.83%,
C=CCNC(=O)/C(=C\c1cccc([N+](=O)[O-])c1)NC(=O)c1ccccc1,10.7%,
COCCCNC(=S)NC(=O)c1ccc([N+](=O)[O-])cc1,-9.94%,
Cc1cc(C)cc(NC(=O)CCCc2nc(-c3ccccc3Cl)no2)c1,-8.67%,
CCc1ccc2c(c1)C1(NN=C(c3ccccc3)S1)C(=O)N2 (centres undefined),-24.1%,
COc1ccc(-c2c(C)nn3c(N4CCC(C(=O)NCCC(C)C)CC4)cc(C)nc23)cc1OC,4.69%,
CCOC(=O)c1c(NC(=O)c2ccc(S(=O)(=O)N(CC)CC)cc2)sc2c1CCCCC2,8.24%,
Cc1ccc(CCNC(=O)Cn2c(-c3cccs3)cc3cc(F)ccc32)cc1,,15.8 µM (active)
COc1ccccc1CNC(=O)CCn1c(=O)c2ccccc2n(CC(=O)Nc2ccc(Br)cc2F)c1=O,-7.67%,
Cc1cnc(NC(=O)CSc2nnc(-c3ccc(Cl)cc3Cl)n2N)s1,-2.62%,
CCOc1ccc(CNC(=O)c2cc(-c3ccc(Cl)s3)nc3ccccc23)cc1,-5.14%,
Cc1ccccc1NC(=O)c1ccc(COc2ccc3c(C)cc(=O)oc3c2)cc1,,10 µM (active)
Cc1cc(Br)ccc1NC(=O)Cn1cnc2sc(C)c(S(=O)(=O)N3CCN(C)CC3)c2c1=O,-2.69%,

SMILES,"max response, negative = inhibition",Potency
Cc1ccccc1N1CCN(CCCOc2ccc3c(C)cc(=O)oc3c2)CC1,-15.8%,
Cc1ccc(NC(=O)CSc2nc3c(c(=O)[nH]2)CN(Cc2ccc4c(c2)OCO4)CC3)cc1C,-8.7%,
CCCCCC(=O)Nc1ccc(C(=O)N/N=C/c2ccc([N+](=O)[O-])cc2)cc1,-23.1%,
CCOc1ccccc1C1CC(c2cccc(NS(C)(=O)=O)c2)=NN1C(=O)c1ccccc1 (centres undefined),4.98%,
CC(C)CNS(=O)(=O)c1ccc(OCC(=O)Nc2ccc3c(c2)OCO3)c(Cl)c1,-2.91%,
CCOc1ccc(C(=O)N2CCN(CCc3ccccn3)CC2)cc1,-2.86%,
CCCc1nnc(NC(=O)c2cccs2)s1,0.875%,
COc1ccc(NC(=O)CCCc2nnc3n(CCC(C)C)c(=O)c4sccc4n23)c(OC)c1,-6.21%,
Cc1ccc(NC(=O)c2cc3cc(C)ccc3n2C)cc1,-3.53%,
c1ccc(CSc2nnc(-c3ccco3)c(-c3ccco3)n2)cc1,,15.8 µM (active)
COc1ccc(OC)c(-n2nnc3c(sc4nc(C)c(Br)c(C)c43)c2=O)c1,15.9%,
Cc1ccc(-n2c(C)cc(/C=N/Nc3ccc([N+](=O)[O-])cn3)c2C)c(C)c1,,3.98 µM (active)
O=C1CCCC2=C1C(c1ccccc1)n1c(s/c(=C/c3cccc(F)c3)c1=O)=N2 (centres undefined),-0.66%,
Clc1cccc(N=C2NN=C(c3ccc4c(c3)OCCO4)CS2)c1,,10 µM (active)
Cc1nnc(SCC(=O)N/N=C/c2cn(-c3ccccc3)nc2-c2ccc(F)cc2)n1-c1ccccc1,-3.1%,
CCCN1C(=O)C(O)(CC(=O)c2ccc(CC)cc2)c2cc(Br)ccc21 (centres undefined),2.6%,
Cn1nc(-c2ccccc2)c(CSc2cccc(Cl)c2)c1Cl,2.52%,
O=C(CC(c1cccs1)N1Cc2ccccc2C1=O)Nc1ccc(F)cc1F (centres undefined),-15.6%,
O=C(NCc1ccccn1)c1ccc2nc(-c3ccco3)c(-c3ccco3)nc2c1,,25.1 µM (active)
COc1ccc(-c2nn3c(=O)cc(CN4CCN(C(=O)c5ccc(OC)c(OC)c5)CC4)nc3s2)cc1,-11%,
Cc1[nH]c2ccccc2c1C(c1ccccc1)c1cccs1 (centres undefined),3.04%,
O=C(Nc1nc(-c2ccncc2)cs1)C1COc2ccccc2O1 (centres undefined),-4.88%,

SMILES,"max response, negative = inhibition",Potency
C/C(=N\Nc1nc2ccccc2[nH]1)c1cccs1,,25.1 µM (active)
N/C(=N\c1nc2ccccc2o1)NC(=O)C(Cc1ccccc1)N1C(=O)c2ccccc2C1=O (centres undefined),,25.1 µM (active)
O=S(=O)(c1ccc2nc(N3CCN(c4cccc(Cl)c4)CC3)ccc2c1)N1CCCCC1,-14.3%,
CCOC(=O)c1c(NC(=O)/C=C/c2ccco2)sc(C)c1C,-4.04%,
O=C(Nc1ccc2c(c1)OCO2)c1cc(-c2cccc(Cl)c2)on1,-7.12%,
CC(C)c1ccc(Cn2c(COc3ccccc3)nc3ccccc32)cc1,-13.5%,
CN(Cc1ccccc1)C(=O)c1cc2c(=O)n(C)c3ccccc3c2s1,3.44%,
O=C(/C=C/c1ccccc1)c1ccccc1O,9.27% and -2.28%,
Cc1noc(C)c1S(=O)(=O)N(CC(=O)Nc1ccc2c(c1)OCCO2)c1ccc(C(C)C)cc1,0.199%,
COc1ccc(OC)c(C2C3=C(N=c4s/c(=C\c5cccc(O)c5)c(=O)n42)c2ccccc2CC3)c1 (centres undefined),,3.16 µM (active)
COc1cccc(C(=O)Nc2ccc(N3CCCC3)cc2)c1,-20.3%,
O=C(CSCc1cnn(-c2ccccc2)c1-n1cccc1)NCc1ccc(Cl)cc1,5.64%,
COc1cccc(NC(=O)C(C)Oc2ccccc2)c1 (centres undefined),2.56%,
CCc1nnc(NC(=O)CSc2nc3c(c(=O)n2-c2ccccc2OC)SCC3)s1,,12.6 µM (active)
COc1ccccc1-c1nc(C(F)(F)F)c(OC)o1,-2.62%,
COc1ccccc1-c1cc(C(F)(F)F)nc(S(=O)(=O)CCCC(=O)Nc2cc(C)ccc2O)n1,-0.825%,
COc1ccc(S(=O)(=O)N(C)CC(=O)Nc2ccc3c(c2)OCCO3)cc1OC,-3.41%,
COc1ccc(NC(=S)NCc2cccs2)c(OC)c1,1.46%,
CCc1ccc(-c2cc(C(=O)NCc3ccco3)c3ccccc3n2)s1,-8.4%,
CCc1ccc(NC(=O)CSc2nc3c([nH]c4ccccc43)c(=O)n2-c2cccc(OC)c2)cc1,,12.6 µM (active)
O=C(Nc1nc2c(s1)CCCC2)c1ccccc1F,-4.21%,
COc1ccc(OCc2cccc(C(=O)N3CCCC3)c2)cc1,22.1%,
